# Laboratory results taken from PubChem BioAssay (NCI).
# Compounds without any hit were thinned out: in the full panel of roughly 83,000, 20% have a hit.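 Activity criterion: percent growth below 10, measured after cells in 96-well plates were exposed to a single compound concentration for 48 hours.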 Unmarked numbers belong to inactive results. The source made the active and inactive calls.
# Tests used:
# Test in all cases: NCI-60 one-dose screen, 48 h (100 = growth as untreated, 0 = no growth, -100 = all killed)
# Details in all cases: 10 µM unless noted
# T-47D breast = test system: T-47D breast
# BT-549 breast = test system: BT-549 breast
# MDA-MB-435 melanoma = test system: MDA-MB-435 melanoma
# SW-620 colon = test system: SW-620 colon
# MCF7 breast = test system: MCF7 breast
# HCT-116 colon = test system: HCT-116 colon
# HCC-2998 colon = test system: HCC-2998 colon
# KM12 colon = test system: KM12 colon
Structure (SMILES),growth (T-47D breast),growth (BT-549 breast),growth (MDA-MB-435 melanoma),growth (SW-620 colon),growth (MCF7 breast),growth (HCT-116 colon),growth (HCC-2998 colon),growth (KM12 colon)
c1ccc(C(c2nc3ncncc3[nH]2)N2CSc3nc4ccccc4n3C2)cc1 (stereo not given),110%,102%,105%,98%,94.9%,114%,107%,94.4%
CC(C)(C)c1ccc(C(=O)Nc2nc3ccc(O)cc3s2)cc1,28.5%,62.9%,34.3%,14.2%,15.8%,45.6%,14.7%,14%
Cc1ccc(NC(=S)NNC(=S)Nc2ccc(C)cc2)cc1,101%,92.9%,102%,108%,91.1%,106%,110%,101%
O=[N+]([O-])c1cc(/C=N/Nc2nc(N/N=C/c3ccc(Cl)c([N+](=O)[O-])c3)nc(N3CCCCC3)n2)ccc1Cl,48.2%,97.9%,92.3%,63.7%,0.909% (active),22%,67.4%,5.45% (active)
O=C1CCC(N2C(=O)c3ccc(NS(=O)(=O)c4ccccc4OC(F)(F)F)cc3C2=O)C(=O)N1 (stereo not given),16.2%,14.8%,64.4%,20.2%,44.5%,96.8%,11%,40.6%
C#Cc1ccc(C(=O)NCc2ccc(/C=C/C(=O)c3nccn3C)cc2)cc1,34%,51%,26.2%,10.5%,12.2%,14%,9.76% (active),15.5%
Nc1nc(-c2cccc([N+](=O)[O-])c2)c(N=Nc2ccc([N+](=O)[O-])cc2Cl)s1,4.47% (active),-24.9% (active),6.11% (active),13%,2.17% (active),0.397% (active),12.9%,2.86% (active)
C=C(C)[C@@H]1CC[C@]2(C(=O)NCCCCCN(CCC#N)CCC#N)CC[C@]3(C)[C@H](CC[C@@H]4[C@@]5(C)CCC(=O)C(C)(C)[C@@H]5CC[C@]43C)[C@@H]12,106%,92.9%,99.7%,97.4%,86.2%,95.5%,110%,101%
CC(O)c1cc2ccccc2c(=O)o1 (stereo not given),104%,105%,96.3%,98.9%,91.5%,108%,99.9%,106%
NC(N)=Nc1ccc(Oc2cccc(NC(N)=Nc3ccc(Cl)c(C(F)(F)F)c3)c2)cn1,32.9%,60.4%,46.4%,38.5%,20.2%,15.8%,62.6%,24.7%
C#Cc1nc(/C=C/C(=O)c2nccn2C)cs1,-23.4% (active),-59.1% (active),1.27% (active),-24.9% (active),-30% (active),-48.8% (active),-83.1% (active),-43.5% (active)
COc1ccccc1NC1=C(Cl)C(=O)c2nc(C)ccc2C1=O,-44.7% (active),83.5%,-86% (active),-63.1% (active),-60.4% (active),-80.6% (active),58.9%,69.4%
CNc1ncc2cc(-c3ccc(-c4ncccc4F)cc3Cl)c(=O)n(CC3OCC(N)CO3)c2n1 (stereo not given),72.5%,82.1%,105%,99.1%,101%,80.2%,100%,95.7%
COc1ccc2[nH]cc(/C=N/Nc3nc4ccccc4s3)c2c1,2.18% (active),58.7%,66.2%,74.7%,22.5%,46.8%,41%,13.6%
O=C(NNc1nc2cc(F)ccc2n2c(CN3CC4CNCC4C3)ccc12)c1cnccn1 (stereo not given),37.8%,35.3%,26.1%,23%,12.2%,16.4%,32.1%,16.8%
Cn1ccnc1C(=O)/C=C/c1ccc(NC(=O)c2c(F)c(F)c(F)c(F)c2F)cc1,103%,98.2%,107%,105%,70.8%,101%,125%,105%
Cc1cc(C)c2sc(=O)n(Cc3nnc(SCCC(=O)O)o3)c2n1,89.5%,123%,103%,103%,97%,103%,104%,106%
O=S(=O)(Nc1ccc(I)cc1Cl)c1ccc(-c2cnc(C3CC3)o2)cc1,31.7%,34.9%,-4.66% (active),17.9%,23.1%,22.1%,78.6%,26%
CCCCCc1ccc(S(=O)(=O)Nc2cc(-c3csc(NC(=O)CN4CCN(C)CC4)n3)ccc2OC)cc1,-24.3% (active),87.7%,-84.1% (active),-26.9% (active),-63.8% (active),-70.8% (active),-50.2% (active),25.8%
CCCn1cnc2c(c1=N)C(c1ccc(Cl)cc1)c1sc3c(CC)cccc3c1O2 (stereo not given),10.2%,41.3%,-35.4% (active),25.5%,17%,12.1%,17.8%,15.6%
Cc1nc2ncc(-c3ccc4ncnc(NCc5ccccc5)c4c3)cc2[nH]1,1.3% (active),57.3%,82.1%,82.3%,27.1%,77.8%,79.2%,77.8%
N#Cc1ccccc1Cn1c2nc(=N)c3ccccc3c-2nc2ccccc21,66.8%,88%,70%,54.6%,34.7%,46.9%,60.2%,60.7%
Cc1cc(-c2ccc(Cl)cc2)n(Cc2nnc(SCC(=O)Nc3ccc(S(N)(=O)=O)cc3)n2-c2ccc([N+](=O)[O-])cc2)n1,70.3%,116%,87.4%,84.5%,58%,60.9%,97.8%,79.6%
O=C(CCn1c[n+](CC(=O)c2ccc(F)cc2)c2ccccc21)Nc1cccc2cccnc12,53.9%,69.9%,79%,92.3%,68%,53.1%,87%,76%
O=C(CSc1nc2ccccc2c(=O)n1-c1ccccc1)Nc1cccc(C(=O)/C=C/c2ccccc2)c1,76.8%,112%,93.2%,90%,19%,-13.7% (active),113%,87.5%
C[C@H]1c2[nH]c3ccccc3c2C[C@H]2C(=O)N(CCCCCCC(=O)NO)CC(=O)N21,61%,96.5%,84%,80.5%,70.8%,72.8%,114%,84.1%
C[C@H](CCC(=O)NCc1ccc(C(=O)Nc2ccccc2N)cc1)[C@H]1CC[C@H]2[C@@H]3[C@@H](O)C[C@@H]4C[C@H](O)CC[C@]4(C)[C@H]3CC[C@]12C,48%,54.1%,60.2%,56%,45.7%,31.2%,89.5%,64%
O=S(=O)(NCCCNc1nccc(-c2[nH]c(-c3ccccc3)nc2-c2ccc(Cl)c(O)c2)n1)c1ccc(Br)cc1,30%,40.3%,2.09% (active),55.8%,19.5%,14.5%,47.2%,22%
CCn1c2ccccc2c2cc(-n3nncc3-c3ccccc3)ccc21,61.8%,80.5%,-14.3% (active),21.3%,13.4%,5.07% (active),15.2%,17.1%
C[C@@H]1C[C@H]2C(=O)O[C@@H](C)C(NC(=O)[C@H](Cc3cc(F)cc(F)c3)NC(=O)Nc3ccc(Cl)cc3F)C(=O)N3CCC[C@H]3C(=O)N3CCCC[C@H]3C(=O)N[C@@H](CO)C(=O)N2C1 (stereo not given in full),34.4%,35.3%,19.5%,39.9%,16.1%,9.85% (active),26%,42%
